Data published in PubChem BioAssay AID463213 (Sanford-Burnham Center for Chemical Genomics, 2010).
The whole screen tested about 7,400 compounds, of which about 4,100 (55%) were called active. The set was probably picked from earlier hits. Not all results are given here. A number with no mark means an inactive call.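 How the source made its calls: active means inhibition of yeast growth at or above a set limit in either of two repeat tests at 20 µM; inactive means the rest.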

Test: growth inhibitors of tim10-1 mutant yeast, confirmation, single concentration, luminescence, S. cerevisiae (AID 463213);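 further: tim10-1 mutant grown at permissive 25 °C to find synthetic lethal compounds; 0% = DMSO yeast wells and 100% = medium wells without yeast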
Settings: S. cerevisiae tim10-1 ts strain growth, BacTiter-Glo, 24 h; at 20 µM; stronger effect = higher value

Question: For `O=C(Cc1ncc(C(F)(F)F)cc1Cl)Nc1cccc(Br)c1`, which inhibition is on record?
Answer: 30.4%

Question: For `O=C(COc1ccccc1Cl)N1N=C(c2cccs2)CC1c1ccco1` (stereo not drawn), which inhibition is on record?
Answer: 27.8%

Question: Which inhibition does the source give for `Cc1cccc(C2c3[nH]c4ccccc4c3CCN2C(=O)c2cc(-c3cccn3C)n[nH]2)n1` (stereo not drawn) here?
Answer: 14.3%

Question: For `CCC(C)(C)n1nnnc1CN1CCN(c2nc3ccc(C)cc3cc2C#N)CC1`, which inhibition is on record?
Answer: 35.2% (active)

Question: For `CCc1nc2ccc(C(=O)N3CCN(c4cccc(Cl)c4)CC3)cc2nc1CC`, which inhibition is on record?
Answer: 24.6%

Question: For `O=C1c2ccccc2C(=O)c2c1cccc2N1CCN(Cc2ccccc2)CC1`, which inhibition is on record?
Answer: 32% (active)

Question: With `O=C(NCCc1ccc(F)cc1)c1ccc(S(=O)(=O)N2CCCCC2)cc1` as the molecule, how does the inhibition read?
Answer: 43.5% (active)

Question: Which inhibition does the source give for `CCOc1ccc2nc(N3CCCN(C(=O)Nc4ccccc4C)CC3)c(C#N)cc2c1` here?
Answer: 26.7%

Question: Which inhibition does the source give for `O=C(Nc1ccc(Br)cn1)c1ccc([N+](=O)[O-])o1` here?
Answer: 59.5% (active)

Question: For `N/C(=N\OC(=O)CC1CCCCC1)c1ccccc1`, which inhibition is on record?
Answer: 47.9% (active)

Question: For `Cc1cc(C)n(-c2nc(SCC(=O)N3CCCC3)c3c4c(sc3n2)CCCC4)n1`, which inhibition is on record?
Answer: 40.1% (active)

Question: For `CCn1c(/C=C/c2ccc([N+](=O)[O-])o2)nc2ccccc2c1=O`, which inhibition is on record?
Answer: 45.9% (active)

Question: For `Cc1nc(-c2ccc(Cl)cc2)sc1C(=O)CBr`, which inhibition is on record?
Answer: 55.2% (active)

Question: Which inhibition does the source give for `O=C(Nc1cccc(F)c1)NC1CCCCCCC1` here?
Answer: 20.1%

Question: For `CC1CCc2c(sc3nc4n(c(=O)c23)CCS4)C1` (stereo not drawn), which inhibition is on record?
Answer: 37.5% (active)

Question: Which inhibition does the source give for `O=C(NCc1ccco1)c1cccn2c(=O)c3c4c(sc3nc12)CCCC4` here?
Answer: 42.4% (active)

Question: Which inhibition does the source give for `N/C(Cc1ccc([N+](=O)[O-])cc1)=N\OC(=O)COc1ccc2ccccc2c1` here?
Answer: 74.3% (active)

Question: Which inhibition does the source give for `NS(=O)(=O)c1ccc(NC(=S)Nc2ccc(Br)c(Cl)c2)cc1` here?
Answer: 41.2% (active)

Question: For `CCCCC(=O)Nc1nc(C)c(-c2csc(Nc3ccc(Cl)cc3)n2)s1`, which inhibition is on record?
Answer: 31% (active)

Question: For `CSC1=N/C(=C\C=C\c2cccs2)C(=O)S1`, which inhibition is on record?
Answer: 51.9% (active)

Question: Which inhibition does the source give for `CC(C)(CCl)C(=O)Nc1ccc(Sc2ccc(F)cc2)cc1` here?
Answer: 51.8% (active)

Question: For `Cc1ccc2c(c1)C1CN(C)CCC1N2S(=O)(=O)c1ccc(Oc2ccc([N+](=O)[O-])cc2)cc1` (stereo not drawn), which inhibition is on record?
Answer: 22.1%

Question: With `O=C(/C=C/c1cccs1)c1cc(Cl)ccc1OC(=O)N1CCOCC1` as the molecule, how does the inhibition read?
Answer: 48.5% (active)

Question: Which inhibition does the source give for `COc1ccc(C(=O)/C=C/c2ccc(-c3ccccc3)cc2)cc1CSCC(=O)O` here?
Answer: 22.9%

Question: For `COc1ccc2c(c1)cc1n2CCN=C1NN`, which inhibition is on record?
Answer: 27.9%

Question: Which inhibition does the source give for `C/C(=N/NC(=O)c1cc(Cl)ccc1O)C12CC3CC(CC(C3)C1)C2` here?
Answer: 34.1% (active)

Question: For `CC(c1ccco1)N(C(=O)Nc1ccccc1)C1CCCCC1` (stereo not drawn), which inhibition is on record?
Answer: 19.4%

Question: For `N#CC1(C#N)C(C(=O)C23CC4CC(CC(C4)C2)C3)C12CCOCC2` (stereo not drawn), which inhibition is on record?
Answer: 41.9% (active)

Question: Which inhibition does the source give for `Cc1[nH]n(-c2ccc([N+](=O)[O-])cc2)c(=O)c1C=NCCN1CCN(C(=O)c2ccccc2F)CC1` here?
Answer: 40.4% (active)

Question: Which inhibition does the source give for `COc1ccccc1NC(=O)C1=C(C)Nc2nnnn2C1c1cccc(Br)c1` (stereo not drawn) here?
Answer: 28.7%

Question: Which inhibition does the source give for `Cc1cccc(NC(=S)NCc2ccc3[nH]c4c(c3c2)CCCC4)c1` here?
Answer: 35.3% (active)

Question: For `O=[N+]([O-])c1ccc2c(c1)Nc1nc3ccccc3nc1N2`, which inhibition is on record?
Answer: 70.2% (active)

Question: Which inhibition does the source give for `Cc1cccc(OCCNC(=S)NC(=O)c2cccnc2)c1` here?
Answer: 27.1%

Question: For `COc1ccc(/C(N)=N/OC(=O)CCCc2ccccc2)cc1`, which inhibition is on record?
Answer: 48.1% (active)

Question: For `CCCCCC1CCC(c2nnc(SCC(C)=O)o2)CC1` (stereo not drawn), which inhibition is on record?
Answer: 39.2% (active)

Question: With `O=C(CCc1ccccc1)Nc1ncc([N+](=O)[O-])s1` as the molecule, how does the inhibition read?
Answer: 25%

Question: With `O=C(Nc1cccc(Cl)c1)c1cncn1-c1ccc(F)cc1` as the molecule, how does the inhibition read?
Answer: 33% (active)

Question: With `O=c1oc(-c2ccco2)nc2sc3c(c12)CCCCC3` as the molecule, how does the inhibition read?
Answer: 3.45%

Question: With `CCCc1cc(-c2nc(-c3ccc(C)cc3)cs2)ccn1` as the molecule, how does the inhibition read?
Answer: 34.8% (active)

Question: With `COc1cc(NS(=O)(=O)c2ccc3ccccc3c2)c2ncccc2c1` as the molecule, how does the inhibition read?
Answer: 27.8%

Question: For `CCNC(=S)N(CCc1c(C)[nH]c2ccc(C)cc12)Cc1ccco1`, which inhibition is on record?
Answer: 24.5%

Question: For `CC(=O)Oc1ccc2c(c1)C(=O)c1ccccc1C2=O`, which inhibition is on record?
Answer: 31.1% (active)

Question: For `O=C(COc1ccccc1F)NNC(=O)c1ccc(N2CCCCC2)c([N+](=O)[O-])c1`, which inhibition is on record?
Answer: 25.8%

Question: With `Cc1ccccc1OCC(=O)Nc1ccc(N2CCN(C(=O)C(C)C)CC2)c(Cl)c1` as the molecule, how does the inhibition read?
Answer: 66.9% (active)

Question: Which inhibition does the source give for `CN=c1scc(-c2cc(OC)ccc2OC)n1/N=C/c1c(C)[nH]c2ccccc12` here?
Answer: 19.1%

Question: Which inhibition does the source give for `CCOc1ccccc1N1CCN(C(=O)c2ccc3[nH]c(C)c(C)c3c2)CC1` here?
Answer: 16.4%

Question: With `Cn1c(-c2sccc2OCc2cccc(C(F)(F)F)c2)n[nH]c1=S` as the molecule, how does the inhibition read?
Answer: 25.1%

Question: For `CCOC(=O)C/C(C)=N\Nc1ccc([N+](=O)[O-])cc1[N+](=O)[O-]`, which inhibition is on record?
Answer: 9.35%
